Here are results for 99 compounds from PubChem BioAssay AID493221 (Johns Hopkins Ion Channel Center, 2011).

Screen size: about 2,400 compounds; about 1,700 (71%) were called active.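 The calls were made as follows: active = choline transporter activity left, mean of duplicates at 10 µM, below buffer-only control mean minus 3 SD; inactive = the rest.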 The set was probably picked from earlier hits. Only a sample is shown.

The test deals with High affinity choline transporter 1 (Homo sapiens) (UniProt Q9GZV3). The test is described as follows: CHT inhibitors, confirmation, cell-based, membrane potential dye, duplicate (AID 493221). The note with it: CHT-expressing cells, at 10 µM, LV-to-AA substituted CHT, HEK293 cells.
Chain of High affinity choline transporter 1 (Homo sapiens) (Q9GZV3 whole entry, looked up): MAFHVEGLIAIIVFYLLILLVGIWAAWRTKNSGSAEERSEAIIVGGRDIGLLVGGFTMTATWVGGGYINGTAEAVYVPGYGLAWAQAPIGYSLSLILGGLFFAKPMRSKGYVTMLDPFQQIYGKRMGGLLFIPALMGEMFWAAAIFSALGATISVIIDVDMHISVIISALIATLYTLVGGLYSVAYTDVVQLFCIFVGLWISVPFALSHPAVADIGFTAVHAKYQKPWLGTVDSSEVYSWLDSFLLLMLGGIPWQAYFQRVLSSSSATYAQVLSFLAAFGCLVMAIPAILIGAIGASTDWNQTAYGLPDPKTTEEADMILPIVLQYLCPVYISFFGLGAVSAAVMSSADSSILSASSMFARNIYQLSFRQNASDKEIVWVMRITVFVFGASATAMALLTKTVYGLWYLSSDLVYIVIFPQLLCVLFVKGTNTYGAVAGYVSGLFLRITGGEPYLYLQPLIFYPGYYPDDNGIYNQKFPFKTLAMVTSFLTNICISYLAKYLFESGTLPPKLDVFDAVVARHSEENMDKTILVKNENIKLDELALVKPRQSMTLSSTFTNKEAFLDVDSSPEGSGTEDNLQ
With `Cc1cccc(C)c1NC(=O)c1ccc(CN2CCc3ccccc3C2)cc1`, the CHT activity remaining % of control (stronger effect = lower value) was 53.4% (active).

Turning to `Cc1oc2c(F)c(F)c(F)c(F)c2c1S(=O)(=O)Nc1cccc(C(F)(F)F)c1`, the CHT activity remaining % of control (stronger effect = lower value) was 57.3% (active). `CCOc1ccc(/C=C2\SC(=S)N(NC(=O)c3ccncc3)C2=O)cc1OC`: the CHT activity remaining % of control (stronger effect = lower value) was 69.4% (active).

As to `Cc1cc(NS(=O)(=O)c2ccc(NC(=O)C(C)Oc3cccc(C)c3C)cc2)nc(C)n1` (centres undefined), the CHT activity remaining % of control (stronger effect = lower value) was 13.3% (active). Next, `Cn1c2ccccc2c(=O)c2c(O)cccc21`: 65.5% (active). Next, `COc1ccc(C(=O)NC(Cc2ccc(OC(=O)c3ccc(OC)cc3)cc2)C(=O)O)cc1` (centres undefined): 18.8% (active). In the case of `COC(=O)c1ccccc1NC(=O)Cn1nc(C(F)(F)F)c2c1CCC2` it was “inactive”; in that of `Cc1cccc(N(C)C(=O)CN2C(=O)COc3ccc(S(=O)(=O)N4CCCCCC4)cc32)c1`, 56.8% (active). Turning to `CCc1ccccc1N1CN(Cc2ccco2)CNC1=S`, the CHT activity remaining % of control (stronger effect = lower value) result is “inactive”. Next, `CCN(Cc1ccccc1)S(=O)(=O)c1cc(C(=O)O)ccc1OC`: 58.7% (active); `CC(C)(C)c1ccc(C(=O)CSc2ncn[nH]2)cc1`: 42.8% (active). Next, `CC(C)(C)NC(=O)NC(=O)CN1CCC(Cc2ccccc2)CC1`: 43.5% (active). Take `CC(C)n1c(=S)[nH]c2cc(C(F)(F)F)ccc21`: the CHT activity remaining % of control (stronger effect = lower value) was 59.3% (active). In the case of `COc1ccc(C(=O)NNC(=S)NC(=O)c2ccccc2)cc1` it was 59.6% (active).

Consider `CCC(C)c1ccc(NC(=S)NCc2ccccn2)cc1` (centres undefined), for which the CHT activity remaining % of control (stronger effect = lower value) was 45.6% (active). Next, `Cc1ccc2c(C)c(C(=O)N3CCC(N4CCC(C(=O)NC5CC5)CC4)CC3)oc2c1`: 61.6% (active); `C/C(=N/NC(=O)c1cc(Cl)ccc1O)C12CC3CC(CC(C3)C1)C2`: 46.3% (active); `O=S(=O)(Cc1cc(Cl)nc(-c2cccnc2)n1)c1ccccc1`: 60.6% (active). Next, `CCN(CC)CCC(c1ccc2c(c1)OCO2)c1c(OC)cc(OC)c2c(-c3ccccc3)cc(=O)oc12` (centres undefined): 70.5% (active); `CC1CCN(CCCNC(=O)CN2C(=O)CSc3ccc(S(=O)(=O)N4CCCCC4)cc32)CC1`: 53.6% (active); `CCC(C(=O)N1CCOCC1)n1c(C(=O)OC)cc2occc21` (centres undefined): 55% (active). Turning to `CCc1ccc2c(c1)C1(NN=C(c3ccccc3)S1)C(=O)N2` (centres undefined), the CHT activity remaining % of control (stronger effect = lower value) was 54.3% (active). Take `COc1ccc(S(=O)(=O)N2CCN(C(=O)NC3CCCCC3)CC2)cc1`: the CHT activity remaining % of control (stronger effect = lower value) result is “inactive”. Next, `CCN(CC)Cc1c(C(=O)N/N=C/c2cccc(OCc3ccc(F)cc3)c2)nnn1-c1nonc1N`: “inactive”; `Nc1cc(N2CCCCCC2)c2nonc2c1[N+](=O)[O-]`: 68.5% (active); `O=C(CCCN1C(=O)CSc2ncccc21)N1CCN(c2cccc(C(F)(F)F)c2)CC1`: 42.1% (active). Turning to `N#Cc1ccc(C(=O)Nc2cccc3cccnc23)c(F)c1`, the CHT activity remaining % of control (stronger effect = lower value) result is “inactive”. In the case of `COc1ccc(OCC(=O)OCCN(C)C)cc1` it was 11.5% (active); in that of `COc1cc2ccccc2cc1C(=O)Nc1ccc(S(=O)(=O)Nc2cc(C)on2)cc1`, 49.4% (active); in that of `O=[N+]([O-])c1ccccc1Nc1ccc(O)cc1`, 42.1% (active). In the case of `Oc1c(Cl)cc(Cl)c(Cl)c1Cc1c(O)c(Cl)cc(Cl)c1Cl` it was 10.1% (active). In the case of `CN(Cc1ccccc1)CC(O)COc1ccc(CNCc2cc3ccccc3s2)cc1` (centres undefined) it was 53.6% (active); in that of `CCCCCn1c(=O)[nH]c2cc(C(=O)NCCCN3CCCCC3C)ccc2c1=O` (centres undefined), 35.4% (active). `CNCC(O)c1ccc(O)c(O)c1` (centres undefined): the CHT activity remaining % of control (stronger effect = lower value) is 33.7% (active). For the compound `Cc1ccc(CS(=O)(=O)c2ncc(Cl)c(C(=O)Nc3nnc(C)s3)n2)cc1`, the CHT activity remaining % of control (stronger effect = lower value) was 25.2% (active). As to `FC(F)(F)c1cccc(NC(=S)Nc2cccc(Cl)c2)c1`, the CHT activity remaining % of control (stronger effect = lower value) entry was “inactive”. As for `CC(NC(=O)c1ccc(N2CCNCC2)c([N+](=O)[O-])c1)C12CC3CC(CC(C3)C1)C2` (centres undefined), the CHT activity remaining % of control (stronger effect = lower value) was 52.3% (active).

For `O=c1c2ccccc2nnn1CSc1nc2sc3c(c2c(=O)n1CC1CCCO1)CCC3` (centres undefined), the CHT activity remaining % of control (stronger effect = lower value) is 24% (active). As to `Cc1ccccc1-n1nnc2c(=O)oc3ccccc3c21`, the CHT activity remaining % of control (stronger effect = lower value) entry is “inactive”. Regarding `C/C(=N\NC(N)=S)c1cccnc1`, the CHT activity remaining % of control (stronger effect = lower value) entry is “inactive”. Next, `Cc1ccc(NNC(=O)c2cccs2)cc1Cl`: 64.8% (active); `CCCCCn1c(=O)c(C(=O)OCC)c(Cl)c2ccccc21`: 45.3% (active). For the compound `CN(CCC#N)c1ncnc2scc(-c3ccccc3)c12`, the CHT activity remaining % of control (stronger effect = lower value) is 50.5% (active). In the case of `COc1ccc(-n2nnnc2CNC(=O)c2ccc3ccccc3c2)cc1` it was 56.6% (active); in that of `O=C(NCCCn1ccnc1)C(=O)c1cn(CC(=O)N2CCCCCC2)c2ccccc12`, 59.8% (active).

In the case of `CCNC(=O)CC1C(=O)N(c2ccc(F)cc2)C(=O)N1CCc1sccc1C` (centres undefined), the CHT activity remaining % of control (stronger effect = lower value) entry was “inactive”. In the case of `O=C(O)c1ccc(N/N=C/c2cn(-c3ccccc3)nc2-c2cccs2)cc1` it was 65.1% (active). Next, `CCS(=O)(=O)C1=NSC2=NC(=O)/C(=C\c3ccc(OS(=O)(=O)c4ccccc4)cc3)C(=N)N21`: 53.4% (active); `CCCCn1c(SCC(=O)NCC2CCCO2)nc2ccc(N3CCOCC3)cc2c1=O` (centres undefined): “inactive”. On to `CC(=O)OCCOCn1cnn2c(=O)c(Br)c(C)nc12`, for which the CHT activity remaining % of control (stronger effect = lower value) is 37.2% (active). In the case of `O=C(O)c1ccc(/C=C2\SC(=S)N(NC(=O)c3ccc(Br)cc3)C2=O)cc1`, the CHT activity remaining % of control (stronger effect = lower value) is 41.7% (active). Next, `COC(=O)C(C(=O)Nc1cccc(Cl)c1C)C1CCCC1` (centres undefined): “inactive”; `Cc1ccc(C(=O)N/C(=C/C=C/c2ccccc2)C(=O)NCc2ccco2)cc1`: 47.3% (active); `CC1(C)SC2C(NC(=O)COc3ccccc3)C(=O)N2C1C(=O)O` (centres undefined): “inactive”. In the case of `O=C1/C(=C/c2ccc(F)cc2)SC(=S)N1NS(=O)(=O)c1ccccc1` it was 71.2% (active); in that of `CC1CCCC(NC(=O)c2cccc(N3CCCC3=O)c2)C1C` (centres undefined), 45.1% (active). Next, `C/C(=N\Nc1nc2ccccc2[nH]1)c1cccs1`: 19.1% (active).

As to `Cc1cccc(-c2nc3ccc(C(=O)NCCN4CCN(C)CC4)cc3nc2-c2cccc(C)c2)c1`, the CHT activity remaining % of control (stronger effect = lower value) is 40% (active). For the compound `CCc1cc2c(N3CCN(c4nnc(CC)s4)CC3)ncnc2s1`, the CHT activity remaining % of control (stronger effect = lower value) is 67.1% (active). Next, `CCOC(=O)N1CCN(C(=O)c2ccc(CN(c3ccc(C)c(C)c3)S(C)(=O)=O)cc2)CC1`: “inactive”.

As for `CC(C)(C)C(=O)/C(C#N)=C/c1ccc(O)cc1`, the CHT activity remaining % of control (stronger effect = lower value) is 68.6% (active). Turning to `CCCCOc1ccc(Cl)cc1CSc1nncn1N`, the CHT activity remaining % of control (stronger effect = lower value) result was “inactive”. In the case of `CC(C)CCn1c(CN(C)Cc2ccccc2)nc2c1c(=O)n(C)c(=O)n2C`, the CHT activity remaining % of control (stronger effect = lower value) result was “inactive”. On to `COc1ccc(Cn2c(=O)sc3ccccc32)cc1OC`, for which the CHT activity remaining % of control (stronger effect = lower value) was 63.4% (active). `CC(=O)c1ccc(Oc2cc(C)nc(-n3nc(C)cc3C)n2)cc1`: the CHT activity remaining % of control (stronger effect = lower value) entry is “inactive”. In the case of `Cc1oc2cc([N+](=O)[O-])c(O)c([N+](=O)[O-])c2c1C(=O)c1ccc(Br)cc1` it was “inactive”; in that of `COC(=O)CN1C(C)=Nc2ccc(Br)cc2C1c1ccccc1` (centres undefined), “inactive”; in that of `CCn1c(SCCC(C)C)nnc1-c1c[nH]c2ccccc12`, 67.1% (active). `COc1cccc(-c2nn(-c3ccccc3)cc2/C=C(\C#N)C(=O)NCCCn2ccnc2)c1`: the CHT activity remaining % of control (stronger effect = lower value) was 28.8% (active). In the case of `CC(C(=O)NC1CCS(=O)(=O)C1)N1C(=O)/C(=C/c2ccc(Cl)cc2)SC1=S` (centres undefined), the CHT activity remaining % of control (stronger effect = lower value) is 69.7% (active). Next, `Cc1ccc(C(=O)NC2CCCC(C)C2C)cc1S(=O)(=O)N1CCCCC1` (centres undefined): 43.5% (active); `O=C(C1CCN(S(=O)(=O)c2ccc(Br)s2)CC1)N1CCN(c2ccccc2)CC1`: 41.8% (active); `CCc1nc(C)cn1S(=O)(=O)c1cc([N+](=O)[O-])ccc1Cl`: “inactive”. In the case of `O=C(Nc1ccn(Cc2ccccc2)n1)c1n[nH]c([N+](=O)[O-])c1Cl` it was 48.6% (active); in that of `CCCn1c2ccccc2c2cnn(CC(=O)NCCCN3CCCCC3CC)c(=O)c21` (centres undefined), 36.8% (active). `Cc1ccc(S(=O)(=O)/N=C(/NC(=S)Nc2c(C)n(C)n(-c3ccccc3)c2=O)c2ccccc2)cc1`: the CHT activity remaining % of control (stronger effect = lower value) was 39.1% (active).

For `O=C(NCCc1ccc2c(c1)OCCO2)c1cc2ccccc2o1`, the CHT activity remaining % of control (stronger effect = lower value) is 42.2% (active). Take `COc1ccc(NC(=O)c2sc(N)nc2-c2ccccc2)cc1`: the CHT activity remaining % of control (stronger effect = lower value) is 53.4% (active). With `O=C(O)CC1=C(Nc2ccccc2)C(=O)N(c2ccccc2)C1c1ccc(Cl)cc1` (centres undefined), the CHT activity remaining % of control (stronger effect = lower value) is 26.7% (active).

With `CCC(=O)Nc1nnc(S(=O)(=O)N(CC(C)C)c2ccccc2)s1`, the CHT activity remaining % of control (stronger effect = lower value) result is “inactive”. Next, `COc1ccc(C(=O)NC(=S)NNC(=O)CCc2ccccc2)cc1`: 66.3% (active); `O=C(O/N=C(/c1ccccc1)c1ccncc1)c1ccccc1[N+](=O)[O-]`: 60.1% (active).

Consider `Cc1cc(OC(C)C(=O)Nc2ccc(S(=O)(=O)Nc3onc(C)c3C)cc2)cc(C)c1Cl` (centres undefined), for which the CHT activity remaining % of control (stronger effect = lower value) is 57.7% (active). Regarding `O=C1c2cccc3cccc(c23)C(=O)N1CCCCCc1n[nH]c(=S)o1`, the CHT activity remaining % of control (stronger effect = lower value) entry is “inactive”. For the compound `COc1ccc2c(c1)OC(O)(C(F)(F)C(F)F)CC2=O` (centres undefined), the CHT activity remaining % of control (stronger effect = lower value) is 25.8% (active).

Turning to `CCN(CC(=O)NCc1ccc(Cl)cc1)C(=O)CSc1ccccc1`, the CHT activity remaining % of control (stronger effect = lower value) entry is “inactive”. Turning to `O=C(c1c(F)cccc1Cl)N1CCN(S(=O)(=O)c2ccc3c(c2)OCCCO3)CC1`, the CHT activity remaining % of control (stronger effect = lower value) entry is “inactive”. For `OC1CN=C2Sc3ccccc3N2C1` (centres undefined), the CHT activity remaining % of control (stronger effect = lower value) is 46.2% (active).

`C=CCn1c(SCc2ccc(C(=O)NCCO)cc2)nc2ccccc2c1=O`: the CHT activity remaining % of control (stronger effect = lower value) entry is “inactive”. As to `O=C(Cn1nc(C(F)(F)F)c2c1CCC2)NCc1ccc(F)cc1`, the CHT activity remaining % of control (stronger effect = lower value) is 63.8% (active).

Take `CC(=O)Nc1nc2c(s1)C(=O)NCC(C)(C)C2`: the CHT activity remaining % of control (stronger effect = lower value) result is “inactive”.

For `O=C(Nc1ccccc1C(=O)NCCCn1ccnc1)c1ccc(Cl)cc1Cl`, the CHT activity remaining % of control (stronger effect = lower value) is 52.6% (active). For the compound `Cc1ccccc1-n1c(C)cc(/C=N/NC(=O)c2ccc(CN3CCOCC3)cc2)c1C`, the CHT activity remaining % of control (stronger effect = lower value) is 69.4% (active).

With `O=C(Cn1ncc2c3ccccc3n(Cc3ccccc3)c2c1=O)NCCCN1CCOCC1`, the CHT activity remaining % of control (stronger effect = lower value) was 32.8% (active). Take `O=S(=O)(c1cccc(-c2nnc(SC(F)F)n2-c2ccccc2)c1)N1CCCCC1`: the CHT activity remaining % of control (stronger effect = lower value) entry was “inactive”.

As for `COc1ccc(C(CNC(=O)c2cccc(NS(=O)(=O)c3ccc(C)c(F)c3)c2)N2CCCC2)cc1` (centres undefined), the CHT activity remaining % of control (stronger effect = lower value) was 38.4% (active). Turning to `CC1CCN(C(=O)CN(c2ccc(Oc3ccccc3)cc2)S(C)(=O)=O)CC1`, the CHT activity remaining % of control (stronger effect = lower value) result was “inactive”. In the case of `CCOc1ccccc1Nc1ccc2nonc2c1[N+](=O)[O-]` it was 33.1% (active); in that of `Cc1c(C(=O)OC(C)C)sc(NC(=O)c2cccnc2)c1C#N`, 61.9% (active).
